Screens from PubChem.
ROMK primary: modulators of human ROMK potassium channel; Tet-inducible ROMK, thallium flux fluorescence; actives lie on both sides; B-score at 10 µM; P48048; 130,000 tested, 2% active;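 active means signal ratio slope over the read window, or its plate-corrected B-score, at least 3 SD from the plate mean, either direction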;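 further: B-score of the F/F0 ratio slope over 7 to 12 s after thallium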
Target sequence (P48048 whole entry, looked up): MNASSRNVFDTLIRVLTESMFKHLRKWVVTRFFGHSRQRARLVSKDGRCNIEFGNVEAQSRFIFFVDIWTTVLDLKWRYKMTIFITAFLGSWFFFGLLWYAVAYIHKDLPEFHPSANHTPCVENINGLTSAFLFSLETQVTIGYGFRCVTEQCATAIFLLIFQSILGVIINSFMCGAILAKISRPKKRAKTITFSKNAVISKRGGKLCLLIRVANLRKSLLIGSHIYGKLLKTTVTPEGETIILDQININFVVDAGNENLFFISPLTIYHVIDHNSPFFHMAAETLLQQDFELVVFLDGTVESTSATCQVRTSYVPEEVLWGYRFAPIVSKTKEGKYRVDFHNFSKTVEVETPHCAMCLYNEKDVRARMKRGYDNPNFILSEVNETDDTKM
bCat KO growth: beta-catenin-lacking colon tumor cell growth suppression | HCT116 beta-catenin knockout viability, CellTiter-Glo, 60 h; stronger effect = lower value | viability, % at 10 µM | 140,000 tested, 1.5% active;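 active means viability at or under a set limit, the compound median less 4 SD, cut at about 6% in these data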;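 further: 0% = Hyamine 1622 control at 20 µM and 100% = untreated cell control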
Lmaj promast: inhibitors of Leishmania major promastigote growth. Leishmania major promastigotes, resazurin fluorescence viability. 200,000 tested, 9% active. inhibition, % at 10 µM; in the data active means inhibition above about 50%;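 further: promastigotes grown with compound for 44 hours at 28 °C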
INS promoter inh: TRM-6 insulin promoter activity inhibition | TRM-6 cells (human fetal islet line), insulin promoter-eGFP reporter, imaging; reporter expression induced with tamoxifen | inhibition, % at 2 µM | 130,000 tested, 0.9% active;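 active means inhibition above the mean plus 3 SD, with well images judged a real hit on visual review, cut at about 60% in these data, passing the limit was not always enough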
PTEN del growth: PTEN-deleted cell growth suppression; HCT116 PTEN-null viability, CellTiter-Glo, 60 h; stronger effect = lower value; viability, % at 10 µM; 140,000 tested, 1.2% active; AID 827;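 active means viability at or below a set limit, 4 SD under the median of all tested compounds, cut at about 3.7% in these data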;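 further: PTEN knockout HCT116 line with beta catenin targeted HCT116 as companion control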
p97 ATPase inh: inhibitors of human p97 ATPase | P55072 | recombinant p97 ATPase, Kinase-Glo ATP luminescence, 3 h | inhibition, % at 8 µM | 220,000 tested, 0.42% active; in the data active means inhibition above about 15%;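 further: 0% = DMSO vehicle and 100% = wells lacking enzyme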
Numbers without * were called inactive; x = not tested or not shown. Sampled rows, rich in hits. Any-hit rate of the full collection: about 10%.

SMILES	ROMK primary	bCat KO growth	Lmaj promast	INS promoter inh	PTEN del growth	p97 ATPase inh
CCn1nc(C)c([N+](=O)[O-])c1C(=O)NNC(=O)c1ccc(Cl)cc1	x	x	x	x	x	-5
Cc1nn(C(=O)CNS(=O)(=O)c2ccccc2)c(C)c1Sc1ccc(Cl)cc1	-0.0097	77	51*	4	77	9
CCC(CC)C(=O)N1c2ccc(F)cc2CCC1C (centres undefined)	0.43	96	-2	x	90	3
COc1ccc(Br)cc1/C=C/C(=O)c1ccc(NC(C)=O)cc1	x	4.9*	100*	x	1.3*	0
c1cc2c3c(cccc3c1)C(N1CCOCC1)=N2	x	x	x	x	x	6
CCC1C(c2ccccc2)N(C)C(c2ccccc2)CC1(O)c1ccccc1 (centres undefined)	x	x	53*	x	x	2
Cc1ccc2nc(NC(=O)CSc3nnc(C)c(=O)n3N)sc2c1	0.033	91	54*	25	86	6
CC(C)C(C)NC(=O)COC(=O)c1cc(S(=O)(=O)N(C)C)ccc1N1CCCC1 (centres undefined)	-0.75	x	6	33	x	-5
Cc1ccc(NC(=O)NNC(=O)c2snnc2C)cc1	-0.61	x	-10	60	x	0
COc1cccc(-c2csc(N3CCN(C(=O)Nc4ccc(Cl)cc4)CC3)n2)c1	0.65	x	29	35	x	-3
Nc1nnn(CC(=O)N/N=C/c2cccc(Cl)c2)n1	x	x	x	x	x	1
CC(C)(C)n1nnnc1C(c1cccs1)N(Cc1ccccc1)Cc1ccco1 (centres undefined)	x	38	12	-42	42	-2
Cc1ccc(NC(=S)NC(CO)C(O)c2ccc([N+](=O)[O-])cc2)cc1 (centres undefined)	-1.4	x	2	x	x	3
COc1cccc(/C=C/C(=O)Nc2ccc(OC)nc2)c1	x	91	47	23	88	6
Cc1ccccc1NC(=O)Cc1nc(CSc2nnc(-c3ccc4c(c3)OCO4)o2)cs1	-1.7	98	86*	-43	92	0
CC1(C)CN(c2ccc(Br)cc2Br)C1=O	x	x	6	-8	x	2
c1ccc(C2CCC(N3CCNCC3)CC2)cc1 (centres undefined)	-1.6	94	91*	x	84	-8
O=[N+]([O-])c1ccc(O)c(N=Cc2sc3ccccc3c2O)c1	-0.25	1.9*	5	31	3.7*	-4
COc1nnc(-c2ccc(N3CCCCC3)c(N)c2)c2ccccc12	x	x	30	3	x	-11
Cc1cccc(/N=C/c2c(O)ccc3oc4c(c23)CCCC4)n1	-0.039	84	91*	-36	87	3
O=C(N/N=C/c1cccs1)c1cncc(Br)c1	-0.016	x	11	x	x	13
Cc1ccc2nc(-c3ccccc3)c(CN3CCOCC3)n2c1	-0.035	x	48	x	x	1
COC(=O)c1ccc(Oc2nc(Nc3ccc(C)c(C)c3)nc(N(C)C)n2)cc1	-1.1	68	74*	-21	64	-6
Nc1c(C(=O)NCCN2CCOCC2)c2nc3ccccc3nc2n1-c1ccccc1	x	78	13	x	75	-5
CCc1ccc2c(c1)C(c1ccc([N+](=O)[O-])cc1)=NNC(c1ccc(C)cc1)=N2	1.7	39	85*	-12	32	-2
SMILES	ROMK primary	bCat KO growth	Lmaj promast	INS promoter inh	PTEN del growth	p97 ATPase inh
Cc1nc2ccccc2n1CC(=O)OCC(=O)NCCc1ccccc1	1.2	91	-1	31	93	2
CN1CCN(C(=O)C2=C[C@@H](c3csc4ccccc34)C[C@@H](OCc3ccc(CO)cc3)O2)CC1	x	x	90*	x	x	-2
O=c1cc(Cn2ccnc2)c2cc3c(cc2o1)CCC3	-0.58	93	-4	-14	87	3
COc1ccc(OC)c(CN2CCCC(C(=O)N3CCCCC3)C2)c1 (centres undefined)	0.79	82	6	47	89	1
Cc1ccc(C)c(-c2cc(C(=O)Nc3sc(C)c(C)c3C(N)=O)c3ccccc3n2)c1	1.1	36	61*	x	29	-8
Cc1ccc2cc(CCNS(=O)(=O)c3ccc(F)cc3)c(=O)[nH]c2c1C	x	x	2	x	x	2
Cc1cc(N2CCN(S(=O)(=O)c3ccc(Cl)cc3)CC2)c2ccccc2n1	2.7	31	33	-100	29	-3
CCOc1cc(/C=C2/NC(=O)N(CC(=O)OC)C2=O)ccc1O	0.83	x	-3	-75	x	1
Cc1c([N+](=O)[O-])cc(C(=O)Nc2ccc(Cc3ccncc3)cc2)cc1[N+](=O)[O-]	-0.72	99	99*	35	89	5
COC(=O)c1ccccc1NC(=O)C1CC(=O)N(c2ccc(C)c(C)c2)C1 (centres undefined)	0.6	103	0	37	98	-3
CCCN1CCN(C(=S)NCc2ccc(Cl)cc2)CC1	-0.75	x	81*	x	x	2
CC(CCc1ccccc1)N1CCN(Cc2ccccc2)CC1 (centres undefined)	x	91	97*	14	87	4
O=C(Nc1ccccc1C(=O)O)c1ccc(Br)c(S(=O)(=O)NCc2ccccc2)c1	-0.038	x	-6	-224	x	6
CCOC(=O)c1ccc(NC(=S)N(CCCN2CCCCC2)Cc2ccco2)cc1	0.34	87	93*	-38	94	-3
COC(=O)c1ccc(COc2ccccc2/C=C(\C#N)C(=O)Nc2c(C)cccc2C)cc1	0.099	2.4*	98*	-29	1.8*	3
CC1CC1C(=O)Nc1nc(-c2cccs2)c(-c2cccs2)s1 (centres undefined)	-1.1	64	62*	18	64	5
NS(=O)(=O)c1cccc(NS(=O)(=O)c2ccc(/C=C/C(=O)O)cc2)c1	x	x	x	x	x	6
O=C(CN1C(=O)NC2(CCCCCCC2)C1=O)N1CCc2ccccc2C1	x	94	68*	5	79	3
N#CCCN(CCN1CCCC1)S(=O)(=O)c1ccc(-c2ccc([N+](=O)[O-])cc2)cc1	-2.7	x	93*	28	x	2
COc1ccccc1CNC(=S)Nc1ccc2nc(N3CCN(C)CC3)cc(C)c2c1	-0.88	x	100*	7	x	0
CCC(=O)Nc1ccc(C(=O)CSc2nc3ccccc3[nH]2)cc1	0.12	88	-4	60*	90	6
CC(=O)NCCCC(=O)NN1C(=S)N(Cc2ccccc2)C(=O)C1CC(=O)Nc1cccc(C)c1 (centres undefined)	0.0063	x	-11	x	x	1
COc1cc2c3c(c1)C(C)=CC(C)(C)N3C(=O)C2=O	2.2	x	56*	x	x	4
COc1ccc(C(=O)N/N=C/c2cccc3cccnc23)cc1	-0.11	4.9*	97*	x	6	1
Cc1ccc(C)c(OCC(=O)N/N=C/c2c(C)nn(-c3ccccc3)c2Cl)c1C	-0.2	2.1*	-3	-43	1.8*	0
SMILES	ROMK primary	bCat KO growth	Lmaj promast	INS promoter inh	PTEN del growth	p97 ATPase inh
CCCCNC(=O)c1cccnc1SCC(=O)Nc1ccccc1OC	x	83	3	x	84	2
CC(C)C(=O)Nc1ccc(N2CCCC2)c(Cl)c1	-1.1	x	0	-33	x	0
Cc1[nH]c2ccccc2c1CN1CCC(Cc2ccccc2)CC1	-0.48	x	100*	-20	x	-2
COc1ccc(OC)c(Nc2cc(C)nc3ccccc23)c1	-0.92	28	71*	x	24	1
Cc1cc(NC(=O)CN(C)C)c([N+](=O)[O-])cc1C	-0.023	x	-8	x	x	1
C/C(=C\C(=O)OCC(=O)NCc1ccccc1)C(=O)OCC(=O)NCc1ccccc1	0.79	79	-2	13	85	2
